# In publication PMC7819943, “Rice protein-binding microarrays: a tool to detect cis-acting elements near promoter regions in rice”:
# In all, about 68,000 sequences were measured (“fluorescence intensity (a.u.)”: median about 9,100, highest 2% from about 16,000 on). What follows is part of a selection rich in the highest values, with near analogues and random picks from the rest.
# Molecular target: OsWRKY34 (Oryza sativa, UniProt Q0JBA9 1-250)
# Test: protein-binding microarray (RPBM); PBS, 2% BSA, 51.3 ng/ul salmon testes DNA, 50 uM zinc acetate, 200 nM TF, 25 C, 1 h; high values mean tight binding
# Conditions: protein: recombinant; tags: N-terminal polyhistidine and DsRed monomer fusion (pET32a); label: CyDye5-dUTP incorporated in the synthesized complementary strand; 3' TTTTT single-stranded linker to array surface; dsDNA, one strand shown
# Summary of the method: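 For the binding signal, per-feature fluorescence intensity was read in arbitrary units on an Axon 4000B scanner. Before scanning, a 2% BSA-blocked custom Agilent array made double-stranded with Cy5-dUTP was washed after 1 h at 25 °C with 200 nM protein and 50 µM zinc acetate. The proteins were Ni–NTA-purified transcription factors with N-terminal polyhistidine and DsRed fusions, expressed in E. coli BL21-CodonPlus.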
# Sequence of OsWRKY34 (Q0JBA9 entry or part of it): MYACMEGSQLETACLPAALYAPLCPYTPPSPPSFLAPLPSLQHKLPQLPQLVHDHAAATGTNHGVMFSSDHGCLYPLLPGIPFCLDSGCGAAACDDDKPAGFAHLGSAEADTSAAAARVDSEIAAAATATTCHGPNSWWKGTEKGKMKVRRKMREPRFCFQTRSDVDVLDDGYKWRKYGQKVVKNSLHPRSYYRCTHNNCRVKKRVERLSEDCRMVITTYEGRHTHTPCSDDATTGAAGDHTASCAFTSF
row,Sequence,binding signal
1,GTTTTTTTTTTTTGGCGCAGGGAGTGGTGGCGTGGTGTGTCGGAGTCACCTAGTGCAG,8170 fluorescence intensity (a.u.)
2,CCTCTTAACTCTTTCCCATTCCCAAATGCGCCACTGTCTCCGGAGTCACCTAGTGCAG,9190 fluorescence intensity (a.u.)
3,CTAATCCTCCTGCTCCATCTCGATCCACATAACGATCCACCGGAGTCACCTAGTGCAG,8470 fluorescence intensity (a.u.)
4,CAGGCATGTCCAGTATAGGTGTTATTATATTTTATTATTACGGAGTCACCTAGTGCAG,8910 fluorescence intensity (a.u.)
5,TCGTTTGGTTGGCGGGAGTTTTAAGAGGGATTAGGAGTTTCGGAGTCACCTAGTGCAG,9020 fluorescence intensity (a.u.)
6,CTGAAGATTGGATCTAAACTTTGTATCTAAACACAGCCATCGGAGTCACCTAGTGCAG,64300 fluorescence intensity (a.u.)
7,ACGCTTGGTGGGGTGGGGTGGTGCTGGTGCCATGAACTGCCGGAGTCACCTAGTGCAG,22300 fluorescence intensity (a.u.)
8,GCGTTGAGGGCAGGCGGCGGCGCTTGGTGGCGGTGGGGCACGGAGTCACCTAGTGCAG,8370 fluorescence intensity (a.u.)
9,TGTGCTGTGTGGTGTACTGGTGTGTGGGCTTAATAATTGTCGGAGTCACCTAGTGCAG,14200 fluorescence intensity (a.u.)
10,TCGTTGGTGGGTAGGTGGTGGAGATGGTGGTGGCGGCGGGCGGAGTCACCTAGTGCAG,15600 fluorescence intensity (a.u.)
11,CACGTACGCCGCCGTGTCTCATCACGAGCTCGATCGTTTCCGGAGTCACCTAGTGCAG,8240 fluorescence intensity (a.u.)
12,GCTTGCCAACTTGTCCCAAATTTCCTTCGGCGTTTTTTCACGGAGTCACCTAGTGCAG,10800 fluorescence intensity (a.u.)
13,GCCTGCCTGTCTGCCTCCGCGTCTTTTCTGCTGCCCACATCGGAGTCACCTAGTGCAG,19500 fluorescence intensity (a.u.)
14,CCTATGAAGAAACTTACGCTGACGGCTGACCTAAACGTGCCGGAGTCACCTAGTGCAG,11000 fluorescence intensity (a.u.)
15,AAAAACGTCTCAATTGTAAGCTCACTATCTAACAATTTTCCGGAGTCACCTAGTGCAG,11200 fluorescence intensity (a.u.)
16,CTCCCGTGTCCCATTTAAAACCTTCTTCTTCTTCTTCGCTCGGAGTCACCTAGTGCAG,8650 fluorescence intensity (a.u.)
17,TCCTACCTACAGCTATAGCTGCGTGCCGGGGTTGGGGCTGCGGAGTCACCTAGTGCAG,8750 fluorescence intensity (a.u.)
18,GACCATTATGTTAACTTGGATTAGGGGTAGGCTAGAGATTCGGAGTCACCTAGTGCAG,11000 fluorescence intensity (a.u.)
19,TGTAGCTTACTGCTTTGGTTTGGGCTGGTTGTGGATTGGACGGAGTCACCTAGTGCAG,11900 fluorescence intensity (a.u.)
20,CCACTTGTACATATACAACTTGTTTTGTGGGGAGGGGTGTCGGAGTCACCTAGTGCAG,12700 fluorescence intensity (a.u.)
21,AAACGGTGCGTTTTTTGCAAAAAAATTCTATAGGAAAGTTCGGAGTCACCTAGTGCAG,63900 fluorescence intensity (a.u.)
22,GTTGCTGTTTTTGATGGTCGTTGAGACAGATAGTTTGGTACGGAGTCACCTAGTGCAG,8360 fluorescence intensity (a.u.)

row,Sequence,binding signal
1,GGTTTCCTCATATGCCCTTGAAAATTTGCTATTCCTCTGTCGGAGTCACCTAGTGCAG,22700 fluorescence intensity (a.u.)
2,TGGAGGTGGGGAGGATGCGGGAGAGGGAGGTGATGATGGGCGGAGTCACCTAGTGCAG,8790 fluorescence intensity (a.u.)
3,ATCTTTGCCAAAATTTTTCTACTAGTATAATACTATCTCCCGGAGTCACCTAGTGCAG,8420 fluorescence intensity (a.u.)
4,ACCTTTGCTCACGATCCCAATGGCTTTAATTATGTACCACCGGAGTCACCTAGTGCAG,8830 fluorescence intensity (a.u.)
5,TGTTGATTTTTTAAAATATGTTTGACCGTTCGTCTTATTCCGGAGTCACCTAGTGCAG,10700 fluorescence intensity (a.u.)
6,CTTCTTCTTGTCCTGCGCAACCGATGGGCGGGTTCTTGATCGGAGTCACCTAGTGCAG,18800 fluorescence intensity (a.u.)
7,CTACGATCAGAAACAGCGGGGCGGGTTGGGAGGGAGTCCACGGAGTCACCTAGTGCAG,15800 fluorescence intensity (a.u.)
8,TTTGTTTTGAGCCGAACAAATCGGTAGTCAGTGGGCGGGGCGGAGTCACCTAGTGCAG,11900 fluorescence intensity (a.u.)
9,CACCTGCCTCCTCCTACCACCAGCCGCCGCCGACGACTAACGGAGTCACCTAGTGCAG,8550 fluorescence intensity (a.u.)
10,GCGGATGGAATGGCAAGGGAGGAAACTGGTGGGGTGGGAGCGGAGTCACCTAGTGCAG,8960 fluorescence intensity (a.u.)
11,GCAGAGAGAGGGGAGGAGGGTGGGTGGCGGCGGCGGCTAGCGGAGTCACCTAGTGCAG,14400 fluorescence intensity (a.u.)
12,TTGGGTTGGGTCTTGGGTTTGGTGGTTTGAATTTGGTGTGCGGAGTCACCTAGTGCAG,13100 fluorescence intensity (a.u.)
13,TATACTCCCTCCATTTCAAAATGTTTGACACCGTTGACTTCGGAGTCACCTAGTGCAG,9590 fluorescence intensity (a.u.)
14,GTGCTGGAGGGAGGGAACGGGGAACGTGGCAACTGACACGCGGAGTCACCTAGTGCAG,9030 fluorescence intensity (a.u.)
15,CGTTTTTTAATAGATGACGCCGTTGACTTTTTCTCACATGCGGAGTCACCTAGTGCAG,31400 fluorescence intensity (a.u.)
16,TGACAGTGTGATGTGCTTGTTCGCTCTGATTTGATTTTGGCGGAGTCACCTAGTGCAG,8050 fluorescence intensity (a.u.)
17,TGTTCTCTCCTGCCTCCACACTTTCTGGCACGGTACAAAACGGAGTCACCTAGTGCAG,8370 fluorescence intensity (a.u.)
18,GGGGAGGCGGGTGGGGTTGAGGAGGTCGGTGGCCTCGGCGCGGAGTCACCTAGTGCAG,12300 fluorescence intensity (a.u.)
19,CTGCGGGGAGGTGTAGGAGGAGGAGGGCGGAGGAGGTGGTCGGAGTCACCTAGTGCAG,8780 fluorescence intensity (a.u.)
20,AACTCTAATTTACTGTTGGTTGGTGCAATATCAGATGGATCGGAGTCACCTAGTGCAG,8900 fluorescence intensity (a.u.)
21,TCCCACCTTCCGCTCGTTTTTCTTGAGCATATGCTTCTCACGGAGTCACCTAGTGCAG,10100 fluorescence intensity (a.u.)
22,TGCTTTGGTTGTCTTCTTTATCTAGAAGGCTTTGATTGCTCGGAGTCACCTAGTGCAG,9520 fluorescence intensity (a.u.)
